Test systems include SK-MEL-2 melanoma; EKVX NSCLC; SN12C renal; TK-10 renal; ACHN renal; CAKI-1 renal; A498 renal; CCRF-CEM leukemia; MOLT-4 leukemia.
Assay in all cases: NCI-60 one-dose screen, 48 h (100 = growth as untreated, 0 = no growth, -100 = all killed)
What all share (details): 10 µM

About 83,000 compounds went through this panel and 20% of them were active in at least one assay; those are over-represented in the sample as a whole.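 Step 1: grow cells in 96-well plates. Step 2: add test compound at a single concentration. Step 3: incubate 48 h. Step 4: record percent growth.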 Values without a mark were called inactive. The source made the active and inactive calls. Rule for the calls: active = growth percent below 10; inactive = the rest.

Regarding `OCCn1cccn1`, the growth is 118% in the experiment on SK-MEL-2 melanoma; 105% in the experiment with EKVX NSCLC; 104% with SN12C renal; 107% in the experiment with TK-10 renal; 103% in the experiment with ACHN renal; 86.4% in the experiment on CAKI-1 renal. The growth in the experiment on A498 renal was 94.2%; in the experiment with CCRF-CEM leukemia it was 99.7%; in the experiment on MOLT-4 leukemia, 95.7%.

For the compound `Clc1nc2ccccc2cc1Cn1nnc(Cc2ccccc2)n1`, the growth was 58.8% in the experiment with SK-MEL-2 melanoma; 36.1% with EKVX NSCLC; 70.3% in the experiment with SN12C renal; 60.9% in the experiment on TK-10 renal; 52.2% with ACHN renal; 40.5% in the experiment with CAKI-1 renal. For the same compound, in the experiment on MOLT-4 leukemia, the growth was 43.1%.

Turning to `CCCCN1C(=O)CC(SC2CC(=O)N(CCCC)C2=O)C1=O` (centres undefined), the growth was 99.7% in the experiment with SK-MEL-2 melanoma; 98.5% in the experiment on EKVX NSCLC; 102% in the experiment on SN12C renal; 103% with TK-10 renal; 99% with ACHN renal; 99.6% in the experiment with A498 renal. For the same compound, the growth with CCRF-CEM leukemia was 97.1%; in the experiment on MOLT-4 leukemia, 103%.

As to `c1cncc(-c2csc(-c3c[nH]c4ccccc34)n2)c1`, the growth in the experiment on SK-MEL-2 melanoma was 97.3%; in the experiment on EKVX NSCLC it was 50.6%; with SN12C renal it was 85.9%; in the experiment with TK-10 renal, 125%; with ACHN renal it was 88%; in the experiment on CAKI-1 renal, 88.3%. In the experiment on MOLT-4 leukemia, the growth is 79.8%.

Regarding `O=c1c(Br)ccc(Br)cc1Br`, the growth was -73.3% (active) with SK-MEL-2 melanoma; 99.1% with EKVX NSCLC; 4.44% (active) in the experiment with SN12C renal; -44.5% (active) in the experiment with TK-10 renal; -79.1% (active) in the experiment with ACHN renal; -81.3% (active) in the experiment on CAKI-1 renal. For the same compound, the growth in the experiment on A498 renal is 93%; in the experiment with CCRF-CEM leukemia, -41.4% (active); in the experiment with MOLT-4 leukemia, -36.8% (active).

As to `COc1ccc2c(c1)CC=C1[C@@H]2CC[C@]2(C)C(=O)/C(=N/O)C[C@@H]12`, the growth in the experiment on SK-MEL-2 melanoma was 115%; in the experiment with EKVX NSCLC, 76.6%; in the experiment with SN12C renal, 82.7%; in the experiment with TK-10 renal it was 92.7%; with ACHN renal, 74.4%; in the experiment on CAKI-1 renal, 6.9% (active). The growth with CCRF-CEM leukemia is 33.1%; in the experiment on MOLT-4 leukemia, 63.3%.

As to `COc1cc(CNC(=O)C2CSC3(C)c4ccccc4C(=O)N23)cc(OC)c1OC` (centres undefined), the growth is 89.3% with SK-MEL-2 melanoma; 108% in the experiment with EKVX NSCLC; 91.6% in the experiment on SN12C renal; 102% in the experiment with TK-10 renal; 97.4% with ACHN renal; 89.8% in the experiment on CAKI-1 renal. Moreover, the growth in the experiment on A498 renal is 90.5%; in the experiment on CCRF-CEM leukemia, 90.7%; in the experiment with MOLT-4 leukemia it was 81.2%.

`COc1ccc(-c2nn(-c3cccc(Cl)c3)cc2-c2nc(N)[nH]c(=O)c2C#N)cc1`: the growth with SK-MEL-2 melanoma was 70.9%; with EKVX NSCLC, 31.8%; in the experiment with SN12C renal, 84.9%; in the experiment with TK-10 renal, 110%; in the experiment with ACHN renal it was 87.5%; with CAKI-1 renal, 30.6%. The growth with CCRF-CEM leukemia is 61.6%; in the experiment on MOLT-4 leukemia it was 53.7%.

Regarding `Cc1cc(Br)nnc1Br`, the growth is 123% with SK-MEL-2 melanoma; 114% in the experiment on EKVX NSCLC; 109% in the experiment on SN12C renal; 124% in the experiment with TK-10 renal; 108% in the experiment on ACHN renal; 101% with CAKI-1 renal. For the same compound, the growth is 97.8% in the experiment on CCRF-CEM leukemia and 93.4% in the experiment with MOLT-4 leukemia.

For `Fc1ccc(C(c2ccc(F)cc2)C(Cl)Cl)cc1`, the growth is 97.1% with SK-MEL-2 melanoma; 101% in the experiment on EKVX NSCLC; 108% with SN12C renal; 110% in the experiment with TK-10 renal; 102% with ACHN renal; 96.8% in the experiment with CAKI-1 renal. Moreover, the growth is 93.7% with CCRF-CEM leukemia and 94.2% in the experiment with MOLT-4 leukemia.

With `COC(=O)CC[C@@H](C)[C@H]1CC[C@H]2[C@@H]3CC[C@@H]4C[C@H](O)CC[C@]4(C)[C@H]3C[C@H](O)[C@]12C`, the growth in the experiment with SK-MEL-2 melanoma is 87.7%; with EKVX NSCLC, 103%; in the experiment with SN12C renal, 97.8%; in the experiment with TK-10 renal, 92.7%; in the experiment on ACHN renal it was 99.1%; with CAKI-1 renal, 89.8%. Besides, the growth with A498 renal is 119%; with CCRF-CEM leukemia, 86.3%; with MOLT-4 leukemia, 76.4%.

In the case of `CCn1c(SCc2ccc(C)cc2)nnc1-c1nn(-c2ccc(Cl)cc2Cl)c(-c2ccc(Cl)cc2)c1C`, the growth in the experiment with SK-MEL-2 melanoma was 4.93% (active); in the experiment with EKVX NSCLC, 10.4%; in the experiment on SN12C renal, 1.66% (active); with TK-10 renal, 18.1%; in the experiment with ACHN renal, 2.32% (active); with CAKI-1 renal it was 40.5%. Moreover, the figures for the growth in the experiment with A498 renal and in the experiment on MOLT-4 leukemia were 18.9% and 2.46% (active), respectively.

Regarding `COc1cc2ncnc(NC3CCC(O)CC3)c2cc1OC` (centres undefined), the growth with SK-MEL-2 melanoma was 97.1%; with EKVX NSCLC, 80.8%; in the experiment with SN12C renal, 106%; in the experiment with TK-10 renal, 90%; in the experiment on ACHN renal, 94.9%; in the experiment on CAKI-1 renal, 88.5%. Besides, the growth was 93.7% with A498 renal and 62.8% in the experiment with MOLT-4 leukemia.

Turning to `CCOc1ccccc1/C=N\N=C(\N)N/N=C/c1ccccc1OCC`, the growth is 14.9% in the experiment with SK-MEL-2 melanoma; 64.8% with EKVX NSCLC; 45.2% in the experiment with SN12C renal; 67.8% with TK-10 renal; 44.8% with ACHN renal; 37.2% in the experiment with CAKI-1 renal. Moreover, the growth in the experiment on CCRF-CEM leukemia was 16.9%; in the experiment on MOLT-4 leukemia, 26.5%.

For the compound `COc1cc(Cc2cc(-c3ccccc3)n[nH]c2=O)cc(OC)c1OC`, the growth with SK-MEL-2 melanoma is 56.6%; in the experiment on EKVX NSCLC, 43.6%; in the experiment on SN12C renal, 72.9%; with TK-10 renal it was 75.5%; with ACHN renal, 86.4%; with CAKI-1 renal, 64.6%. Besides, the results for the growth in the experiment with A498 renal and in the experiment on MOLT-4 leukemia were 69% and 30.9%, respectively.

Turning to `CC(C)C1=C(O)C2=C(C(=O)C1=O)[C@@]1(C)CCCC(C)(C)[C@@H]1CC2`, the growth in the experiment with SK-MEL-2 melanoma was 97.7%; with EKVX NSCLC, 67.1%; with SN12C renal, 81%; in the experiment with TK-10 renal it was 81.5%; in the experiment with ACHN renal it was 59.6%; in the experiment with CAKI-1 renal, 15%. In the experiment on MOLT-4 leukemia, the growth was 44.2%.

Source of the values: PubChem BioAssay (NCI).
